Measurements from the supplement of paper PMC6555819.

Columns and labels:
Assay in all cases: PBM binding z-score (relative to random genomic background probes); higher = stronger binding; sequences stand for … in GC…GCGATTGACAGCGTAGAATGAAGG
[1] = tested on: FXR:RXRa (NR concentration 270 nM, RXRa partner concentration 90 nM)
Method in brief: (§1)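 Regression normalization was applied to scanned fluorescence from custom Agilent 4×180K protein-binding microarrays. Before scanning, arrays were incubated 1 h with ligand-free nuclear receptor dimers, and binding was detected with antibodies against each partner (one per run). Binding z-scores use the random background probes as reference.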

[2] = tested on: LXRa:RXRa (NR concentration 270 nM, RXRa partner concentration 90 nM)
Method in brief: as §1

[3] = tested on: LXRa homodimer (NR concentration 270 nM)
Method in brief: as §1

[4] = tested on: LXRb:RXRa (NR concentration 270 nM, RXRa partner concentration 90 nM)
Method in brief: as §1

[5] = tested on: LXRb homodimer (NR concentration 270 nM)
Method in brief: as §1

[6] = tested on: PPARa:RXRa (NR concentration 270 nM, RXRa partner concentration 90 nM)
Method in brief: as §1

[7] = tested on: PPARg:RXRa (NR concentration 180 nM, RXRa partner concentration 90 nM)
Method in brief: as §1

[8] = tested on: PPARg:RXRa 270nM:90nM, anti-RXR (NR concentration 270 nM, RXRa partner concentration 90 nM)
Method in brief: as §1

[9] = tested on: PPARg:RXRa 30nM:10nM, anti-RXR (NR concentration 30 nM, RXRa partner concentration 10 nM)
Method in brief: as §1

[10] = tested on: PPARg:RXRa 90nM:30nM, anti-RXR (NR concentration 90 nM, RXRa partner concentration 30 nM)
Method in brief: as §1

[11] = tested on: PPARg:RXRa DBDmut IVT, anti-RXR (DBD mutation: RXRa K156A/R161A, NR concentration 270 nM, RXRa partner concentration 90 nM)
Method in brief: as §1

[12] = tested on: PPARg:RXRa IVT, anti-PPARg (NR concentration 270 nM, RXRa partner concentration 90 nM)
Method in brief: as §1

[13] = tested on: PPARg DBDmut:RXRa IVT, anti-PPARg (DBD mutation: PPARg1 K132A/R137A, NR concentration 270 nM, RXRa partner concentration 90 nM)
Method in brief: as §1

[14] = tested on: PPARg DBDmut IVT, anti-PPARg (DBD mutation: PPARg1 K132A/R137A, NR concentration 270 nM)
Method in brief: as §1

[15] = tested on: PPARg homodimer (NR concentration 180 nM)
Method in brief: as §1

[16] = tested on: PXR:RXRa (NR concentration 270 nM, RXRa partner concentration 90 nM)
Method in brief: as §1

[17] = tested on: PXR homodimer (NR concentration 270 nM)
Method in brief: as §1

[18] = tested on: RARa:RXR (NR concentration 270 nM, RXRa partner concentration 90 nM)
Method in brief: as §1

[19] = tested on: RARa homodimer (NR concentration 270 nM)
Method in brief: as §1

[20] = tested on: RARb:RXRa (NR concentration 270 nM, RXRa partner concentration 90 nM)
Method in brief: as §1

Sequence	PBM binding z-score [1]	PBM binding z-score [2]	PBM binding z-score [3]	PBM binding z-score [4]	PBM binding z-score [5]	PBM binding z-score [6]	PBM binding z-score [7]	PBM binding z-score [8]	PBM binding z-score [9]	PBM binding z-score [10]	PBM binding z-score [11]	PBM binding z-score [12]	PBM binding z-score [13]	PBM binding z-score [14]	PBM binding z-score [15]	PBM binding z-score [16]	PBM binding z-score [17]	PBM binding z-score [18]	PBM binding z-score [19]	PBM binding z-score [20]
AAAATGAGGTTATTAAGATCAGGGAATTGCGGTC	1.95	1.63	0.3	1.44	-0.0347	2.8	2.05	2.19	0.556	1.48	3.99	3.21	0.794	0.452	0.921	1.23	0.722	1.41	0.567	1.51
AATACAGGGTCACTAGGCCGGAGTAGGTACGAAT	5.72	5.1	0.78	3.77	1.05	5.36	6.6	6.03	2.5	4.78	3.1	5.05	0.885	0.938	1.34	2.98	0.306	3.81	-0.208	3.97
CCTAGTAGGTCAGGAGGTCACACACCGGATATGA	5.48	4.97	2.62	4.41	0.811	5.81	9.01	7.34	6.14	7.5	7.03	7.47	1.73	1.02	4.99	4.94	1.33	6.63	3.21	4.72
TCATATAGGTAATAGAGGTGAAAGTCGGCATCTA	1.47	1.99	0.555	1.43	0.0572	2.96	2.3	3.61	4.55	4.02	4.53	4.06	1.5	0.929	0.919	1.12	0.895	1.92	1.02	1.27
GGAACGAGGGCAAGTTGATTGCAGAGTTTGATGG	1.16	0.697	-0.325	0.396	-0.755	1.84	0.925	1.03	-0.0716	0.569	3.51	2.76	0.164	-0.675	0.268	0.704	0.465	0.608	-0.397	2.69
CGTCCAAGCTCAAAGGTCAGTGAAGAGATGACGG	3	2.95	0.546	2.8	0.14	3.99	3.03	4.16	2.1	3.97	0.0789	1.7	-0.175	-0.869	3.43	3.24	0.202	4.05	1.36	4.48
CGAACTAGGTCAAGGACAGGGAATCTCCGCACGC	3.17	2.12	0.324	1.32	-0.364	4.52	7.01	6.26	3.78	5.95	8.32	7.95	1.81	0.477	3.11	1.05	0.302	2.12	0.471	4
CAGCCTAGGTCAGGGCCAGTCTAGGAGGAACGTT	1.43	0.988	-0.566	0.24	-1.33	2	0.484	0.9	-0.591	0.125	1.23	1.44	-1.02	-1.49	0.16	0.386	-0.83	1.06	-0.6	3.28
TGAATGAGGTTTTAAGATCAGGGAACGTTGCAAA	-0.288	-0.516	-0.631	-0.358	-0.602	0.0128	-0.186	0.12	0.000594	0.043	-0.427	-0.0166	-0.325	-0.224	0.0827	-0.0619	-0.319	0.152	0.043	-0.198
CCAGACAGGTGACAGGTAACTCAGTCTGGTACGC	-0.312	-0.0899	-0.169	-0.0936	-0.582	0.79	1.37	1.4	0.0561	0.74	1.77	1.46	-0.216	-0.746	0.536	-0.209	0.203	0.0624	0.656	0.724
ACAGACAGGTGATGAAGGTAACTCATGCTATCAT	-0.264	-0.284	0.081	-0.0857	-0.304	0.0179	0.862	-0.0647	0.121	-0.0244	0.199	0.711	-0.0414	-0.123	-0.0711	-0.216	-0.133	-0.118	0.279	0.221
ACTAGCAGGCCAAGGCTCACTCAAGATTAGTCCG	-0.393	-0.377	-0.331	-0.701	-0.95	-0.271	0.588	0.682	-0.134	0.168	1.13	0.144	-0.648	-0.572	-0.478	-0.766	-0.282	-0.478	-0.56	0.257
TCATATAGGTAAGTGCTAGGTGAAAGTCCGATCT	0.366	0.752	0.094	0.207	0.122	0.896	0.556	2.06	3.39	2.49	3.42	2.48	0.55	0.697	0.802	0.193	0.147	0.223	1.04	0.4
CCTACTGGGCCATTCAGAGGTCATTGACCATATG	3.07	4.59	6.66	3.95	0.537	3.86	2.55	3.37	1.07	2.25	4.24	4.24	0.0159	0.229	2.02	4.93	2.23	4.52	0.388	3.17
